Reference: PubChem BioAssay (NCATS)
Results filed as inconclusive are left out. Calls of active or inactive are those of the source. Unless noted, calls follow the shape of the dose curve; as a rule, active = well fitted curve in the direction sought with a large enough effect; inconclusive = small, poorly fitted or top-dose-only effect, or another doubt; inactive = no such curve, though single readings can be large; an effect the other way counts as inactive or inconclusive.

Key:
[1] = target: Estrogen receptor (Homo sapiens) (UniProt P03372); assay: qHTS assay for small molecule agonists of estrogen receptor alpha signaling (AID 588514; calls by dose curve; also: potency is read from the fitted curve at half-maximal effect; nearly all actives have a fitted effect of over 70% in size)
How it was run: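 EC50 and efficacy came from Hill fits of beta-lactamase reporter signal (CCF4 dye, 2 h at room temperature) scaled between DMSO and 20 nM 17-beta-estradiol. Agonist mode: HEK293 ER-alpha-UAS-bla cells in charcoal/dextran-stripped serum medium, 18 h compound exposure at 37 C.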

[2] = target: Bile acid receptor (Homo sapiens) (UniProt Q96RI1); assay: qHTS assay for small molecule agonists of farnesoid X receptor signaling (AID 588527; calls by dose curve; also: potency is read from the fitted curve at half-maximal effect); details: HEK293T FXR-UAS-bla, beta-lactamase ratio, 16 h; activation: active compounds read high
How it was run: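 Read-out: beta-lactamase reporter fluorescence with CCF4 substrate in GeneBLAzer FXR-UAS-bla HEK293T cells, after 16 h compound exposure at 37 C. Response scaled between DMSO basal (0%) and chenodeoxycholic acid at 100 uM (100%).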

[3] = target: Glucocorticoid receptor (Homo sapiens) (UniProt P04150); assay: qHTS assay for small molecule antagonists of glucocorticoid receptor signaling (AID 588533; active = well fitted inhibition curve with a large enough effect in the signal ratio, with a control signal flat, not every such curve was filed as active; the % refers to the signal ratio;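 also: cells stimulated with 2 nM dexamethasone as agonist; potency is read from the fitted curve at half-maximal effect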)
How it was run: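 Antagonist-mode qHTS: compound titrations added to GRE-bla HeLa cells, then dexamethasone 2 nM final; 18 h, 37 C. CCF4 FRET fluorescence normalized to dexamethasone and DMSO; IC50 from Hill fit.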

[4] = target: Peroxisome proliferator-activated receptor delta (Homo sapiens) (UniProt Q03181); assay: qHTS assay for small molecule agonists of peroxisome proliferator-activated receptor delta signaling (AID 588534; calls by dose curve; also: potency is read from the fitted curve at half-maximal effect)
How it was run: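 Agonist-mode beta-lactamase reporter readout (CCF4 dye, 2 h at RT) after 18 h at 37 °C exposure to a titration; Hill-equation fitting gave EC50 and maximal response.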

[5] = target: Peroxisome proliferator-activated receptor gamma (Homo sapiens) (UniProt P37231); assay: qHTS assay for small molecule antagonists of peroxisome proliferator-activated receptor gamma signaling (AID 588537; active = well fitted inhibition curve with a large enough effect in the signal ratio, with a control signal flat, not every such curve was filed as active; the % refers to the signal ratio; also: potency is read from the fitted curve at half-maximal effect)
How it was run: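 Fluorescence at 460 and 530 nm (405 nm excitation) reported beta-lactamase cleavage of CCF4 after 2 h room-temperature loading. HEK293 reporter cells in 1% charcoal/dextran-treated FBS had received compound and rosiglitazone for 16 h.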

[6] = target: Vitamin D3 receptor (Homo sapiens) (UniProt P11473); assay: qHTS assay for small molecule agonists of vitamin D receptor signaling (AID 588543; calls by dose curve; also: potency is read from the fitted curve at half-maximal effect)
How it was run: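 Agonist-mode beta-lactamase reporter: HEK293T VDR-UAS-bla cells in charcoal-stripped 2% FBS, compound series 16 h 37 C, CCF4 2 h RT. EC50 from Hill fit, scaled against DMSO and 50 nM calcitriol control.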

[7] = target: Thyroid hormone receptor beta (Homo sapiens) (UniProt P10828); assay: qHTS assay for small molecule agonists of thyroid hormone receptor beta signaling (AID 588545; calls by dose curve; also: potency is read from the fitted curve at half-maximal effect)
How it was run: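 HEK 293 TR-UAS-bla; agonist mode; 18 hrs, 37 C; CCF4, ex 405/em 460 and 530 nm; norm. T3 10 nM = 100%, DMSO = 0%; Hill fit → EC50, efficacy.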

[8] = qHTS assay for small molecule activators of the p53 signaling pathway (AID 651743; active = well fitted activation curve with a large enough effect in the signal ratio, not every such curve was filed as active; the % refers to the signal ratio; also: potency is read from the fitted curve at half-maximal effect); details: HCT-116 p53RE-bla, beta-lactamase FRET ratio, 16 h; activation: active compounds read high
How it was run: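 Following 16 hours of compound exposure at 37 C, HCT-116 cells bearing the p53RE-bla reporter were loaded with LiveBLAzer B/G FRET substrate for 2 hours at room temperature and fluorescence intensity was recorded.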

[9] = qHTS assay for small molecule activators of the nuclear factor-kappa B (NF-kB) signaling pathway (AID 651749; active = well fitted activation curve with a large enough effect in the signal ratio; the % refers to the signal ratio; also: potency is read from the fitted curve at half-maximal effect); details: NF-kB-bla ME-180 cells, beta-lactamase FRET ratio, 16 h; activation: active compounds read high
How it was run: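 In this qHTS format, compounds acting as activators increase NF-kB-driven beta-lactamase in ME-180 cells, measured as disrupted FRET after 16 hr exposure at 37C and 5% CO2.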

[10] = qHTS assay for environmental chemicals that activate the Aryl hydrocarbon Receptor (AhR) signaling pathway (AID 651777); details: 1A2-DRE human hepatoma cells, luciferase, 24 h; activation: active compounds read high; also: % of control where 0% means no effect; nearly all actives have a fitted effect of over 15% in size
How it was run: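 Induction of CYP1A2 transcription through AhR is detected by luciferase in 1A2-DRE hepatoma cells. Compounds or DMSO act for 24 hr at 37 C before a 30 min One-Glo step at room temperature.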

[11] = target: Peroxisome proliferator-activated receptor alpha (Homo sapiens) (UniProt Q07869); assay: qHTS assay for small molecule agonists of the peroxisome proliferator-activated receptor alpha (PPARalpha) signaling pathway (AID 651778); details: PathHunter PPARalpha complementation, chemiluminescence, 6 h; active compounds read high; also: % of control where 0% means no effect
How it was run: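 Enzyme-fragment complementation assay in which ligand-bound PPARalpha translocates and forms an active enzyme that generates chemiluminescence. Cells were plated overnight, exposed to compound for 6 hr at 37 C, and then given detection reagent for 60 min at room temperature.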

[12] = qHTS assay for cell viability of the p53RE-bla HCT-116 cell line (AID 743292); also: % is scaled to controls: 0 for no effect and ±100 for the full control effect; nearly all actives have a fitted effect of over 55% in size
How it was run: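 In this qHTS counter-screen, metabolically competent p53RE-bla HCT-116 cells were counted via their ATP content. Compounds were applied for 16 h at 37 C and luciferase-coupled luminescence was measured.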

[13] = system: Zika virus NS2B-NS3 protease (unlinked complex); assay: Primary screen GU Rhodamine qHTS for Zika virus inhibitors: Unlinked NS2B-NS3 protease assay (AID 1347159); also: % is scaled to controls: 0 for no effect and ±100 for the full control effect; nearly all actives have a fitted effect of over 60% in size
How it was run: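 Enzyme 25 nM in Tris-HCl pH 8.0 + 0.01% Tween 20; compounds up to 114 microM, 15 min RT dark; + Rhod110 substrate 1.5 microM; read t0 and 15 min; delta fluorescence → % inhibition → 4-parameter Hill fit.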

[14] = system: Zika virus NS2B-NS3 protease (linked construct); assay: Primary screen NINDS Rhodamine qHTS for Zika virus inhibitors (AID 1347160); also: % is scaled to controls: 0 for no effect and ±100 for the full control effect; nearly all actives have a fitted effect of over 55% in size
How it was run: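 Enzyme (25 nM, linked NS2B-NS3) was preincubated 15 min with compound in 10 mM Tris-HCl pH 8.0, 0.01% Tween 20. Rhodamine110 substrate (1.5 microM) was then added and fluorescence read at start and after 15 min.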

[15] = Primary qHTS for inhibitors of nuclear receptor binding SET domain protein 2 (NSD2) in an isogenic RCH-ACV NSD2 p.E1099K mutant (9B) (AID 1645876); also: potency is read from the fitted curve at half-maximal effect; nearly all actives have a fitted effect of over 70% in size
[16] = Primary qHTS for inhibitors of nuclear receptor binding SET domain protein 2 (NSD2) in an RCH-ACV wild type WT cells (2C) (AID 1645877); also: potency is read from the fitted curve at half-maximal effect; nearly all actives have a fitted effect of over 70% in size
[17] = target: Luciferin 4-monooxygenase (Photinus pyralis) (UniProt P08659); assay: Primary firefly luciferase (FLuc) qHTS assay for identification of artifact compounds. (AID 1845220); details: outcome: dose series up to 54.1 µM unless noted;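 also: plate controls were DMSO vehicle for no effect and no enzyme for full effect; nearly all actives have a fitted effect of over 60% in size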
How it was run: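 Enzymatic FLuc inhibition assay: compounds pre-exposed to luciferin/ATP (10 uM each) for 15 min, then purified P. pyralis enzyme at 10 nM added. Read-out: luminescence at 5 min.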

[18] = system: Nanoluciferase (engineered Oplophorus gracilirostris luciferase); assay: Primary Nanoluciferase (NLuc) qHTS assay for identification of artifact compounds. (AID 1845222);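 also: NLuc secreted into diluted conditioned medium of S16 cells; 0% = DMSO and -100% = no enzyme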
How it was run: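 S16 cell supernatant NLuc, 1:55; cpds qHTS; 15 min RT dark; Nano-Glo substrate 1:100, 5 min; luminescence; Hill fit of % inhibition.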

[19] = Primary redox qHTS assay for identification of artifact compounds. (AID 1845223)
How it was run: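 Redox-cycling detection via DTT (250 uM final) oxidation coupled to Amplex Red (25 uM)/HRP (250 mU/mL) in HBSS. 15 min preincubation plus 30 min after DTT, room temperature. Ex/Em 525/598 nm; 4-parameter Hill fit against DMSO and 10 uM DA3003.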

HaCat [20] = assay: Cytotoxic Profiling of Annotated Libraries Using Quantitative High-Throughput Screening (AID 1296008); details: Five cell lines viability, CellTiter-Glo ATP luminescence, 48-72 h; max response: active compounds read low; also: nearly all actives have a fitted effect of over 60% in size; as to max response: % is scaled to controls: 0 for no effect and ±100 for the full control effect
How it was run: (§1)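 Cells exposed to compounds for 48 or 72 hr at 37 degrees Celsius. Viability read as ATP-coupled luminescence with CellTiter-Glo after 10 min at room temperature.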

NIH3T3 = assay: as above; details: Five cell lines viability, CellTiter-Glo ATP luminescence, 48-72 h; max response: active compounds read low
How it was run: as §1

HACAT [21] = assay: qHTS assay to identify novel small-molecules to repurpose for Merkel cell carcinoma treatment (AID 1296009); details: MCC and control cell lines, CellTiter-Glo viability, 72 h; at 44.8 µM (top of the series) unless noted; also: nearly all actives have a fitted effect of over 60% in size
How it was run: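 Dose-response viability screen; 72 hr exposure at 37 degree celsius; CellTiter-Glo added, 10 min room temperature, luminescence read; RLUs scaled between no-cell and DMSO wells.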

C33A = assay: Primary qHTS to identify gynecologic anti-cancer compounds using libraries of approved drugs and bioactive compounds (AID 1345084); details: Gynecologic cancer cell panel viability, ATPlite luminescence, 48 h; series mostly up to 57.5 µM; also: % is scaled to controls: 0 for no effect and ±100 for the full control effect; nearly all actives have a fitted effect of over 55% in size
How it was run: (§2)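 Cytotoxicity screen measuring ATP content by luciferase luminescence. Each compound is applied at five concentrations for 48 h at 37 C with 5% CO2.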

CAOV3 = assay: as above; details: Gynecologic cancer cell panel viability, ATPlite luminescence, 48 h; series mostly up to 57.5 µM
How it was run: as §2

CASKI = assay: as above; details: Gynecologic cancer cell panel viability, ATPlite luminescence, 48 h; series mostly up to 57.5 µM
How it was run: as §2

HeLa = assay: as above; details: Gynecologic cancer cell panel viability, ATPlite luminescence, 48 h; series mostly up to 57.5 µM
How it was run: as §2

JEG-3 = assay: as above; details: Gynecologic cancer cell panel viability, ATPlite luminescence, 48 h; series mostly up to 57.5 µM
How it was run: as §2

OV90 = assay: as above; details: Gynecologic cancer cell panel viability, ATPlite luminescence, 48 h; series mostly up to 57.5 µM
How it was run: as §2

SKOV3 = assay: as above; details: Gynecologic cancer cell panel viability, ATPlite luminescence, 48 h; series mostly up to 57.5 µM
How it was run: as §2

Tov-21-G = assay: as above; details: Gynecologic cancer cell panel viability, ATPlite luminescence, 48 h; series mostly up to 57.5 µM
How it was run: as §2

[22] = target: Nuclear receptor subfamily 1 group I member 2 (Rattus norvegicus) (UniProt Q9R1A7); assay: qHTS assay for small molecule activators of the rat pregnane X receptor (rPXR) signaling pathway (AID 651751; call rule not given here; also: 0% is about no effect); details: rPXR reporter cells, luciferase (One-Glo), 24 h
[23] = qHTS assay for small molecule activators of the human pregnane X receptor (PXR) signaling pathway (AID 720659; call rule not given here; also: 0% is about no effect)

Sequence of Peroxisome proliferator-activated receptor alpha (Homo sapiens) (Q07869 whole entry, looked up, the tested form may be a part): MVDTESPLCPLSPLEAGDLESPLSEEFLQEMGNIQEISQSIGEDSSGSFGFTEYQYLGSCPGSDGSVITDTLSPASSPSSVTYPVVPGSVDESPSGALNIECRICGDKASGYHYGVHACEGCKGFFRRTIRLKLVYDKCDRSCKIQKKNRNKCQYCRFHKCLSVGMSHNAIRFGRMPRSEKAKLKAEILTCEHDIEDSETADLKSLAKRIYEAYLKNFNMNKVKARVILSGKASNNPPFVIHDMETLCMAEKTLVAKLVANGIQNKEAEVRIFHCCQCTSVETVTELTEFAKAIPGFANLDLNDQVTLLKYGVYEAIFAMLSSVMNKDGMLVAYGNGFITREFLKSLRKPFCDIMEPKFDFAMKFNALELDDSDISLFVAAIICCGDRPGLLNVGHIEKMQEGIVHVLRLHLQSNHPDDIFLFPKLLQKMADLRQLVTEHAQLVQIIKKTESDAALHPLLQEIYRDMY
Sequence of Estrogen receptor (Homo sapiens) (P03372 whole entry, looked up): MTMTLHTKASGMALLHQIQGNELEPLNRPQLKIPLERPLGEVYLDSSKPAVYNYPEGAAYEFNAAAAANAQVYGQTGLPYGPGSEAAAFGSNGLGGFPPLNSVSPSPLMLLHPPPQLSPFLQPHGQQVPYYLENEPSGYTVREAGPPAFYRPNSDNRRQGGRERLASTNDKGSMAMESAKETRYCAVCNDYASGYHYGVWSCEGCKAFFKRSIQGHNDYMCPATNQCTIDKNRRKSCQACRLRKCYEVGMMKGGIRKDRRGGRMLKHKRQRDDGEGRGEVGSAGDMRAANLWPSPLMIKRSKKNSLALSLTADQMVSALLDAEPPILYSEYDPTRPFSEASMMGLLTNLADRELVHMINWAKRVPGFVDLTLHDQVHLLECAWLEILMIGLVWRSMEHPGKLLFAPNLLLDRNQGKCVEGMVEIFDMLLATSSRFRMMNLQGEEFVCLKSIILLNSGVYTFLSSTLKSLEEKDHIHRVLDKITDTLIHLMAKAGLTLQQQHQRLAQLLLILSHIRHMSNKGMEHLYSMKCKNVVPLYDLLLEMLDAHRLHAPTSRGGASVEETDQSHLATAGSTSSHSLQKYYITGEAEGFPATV
Sequence of Glucocorticoid receptor (Homo sapiens) (P04150 whole entry, looked up): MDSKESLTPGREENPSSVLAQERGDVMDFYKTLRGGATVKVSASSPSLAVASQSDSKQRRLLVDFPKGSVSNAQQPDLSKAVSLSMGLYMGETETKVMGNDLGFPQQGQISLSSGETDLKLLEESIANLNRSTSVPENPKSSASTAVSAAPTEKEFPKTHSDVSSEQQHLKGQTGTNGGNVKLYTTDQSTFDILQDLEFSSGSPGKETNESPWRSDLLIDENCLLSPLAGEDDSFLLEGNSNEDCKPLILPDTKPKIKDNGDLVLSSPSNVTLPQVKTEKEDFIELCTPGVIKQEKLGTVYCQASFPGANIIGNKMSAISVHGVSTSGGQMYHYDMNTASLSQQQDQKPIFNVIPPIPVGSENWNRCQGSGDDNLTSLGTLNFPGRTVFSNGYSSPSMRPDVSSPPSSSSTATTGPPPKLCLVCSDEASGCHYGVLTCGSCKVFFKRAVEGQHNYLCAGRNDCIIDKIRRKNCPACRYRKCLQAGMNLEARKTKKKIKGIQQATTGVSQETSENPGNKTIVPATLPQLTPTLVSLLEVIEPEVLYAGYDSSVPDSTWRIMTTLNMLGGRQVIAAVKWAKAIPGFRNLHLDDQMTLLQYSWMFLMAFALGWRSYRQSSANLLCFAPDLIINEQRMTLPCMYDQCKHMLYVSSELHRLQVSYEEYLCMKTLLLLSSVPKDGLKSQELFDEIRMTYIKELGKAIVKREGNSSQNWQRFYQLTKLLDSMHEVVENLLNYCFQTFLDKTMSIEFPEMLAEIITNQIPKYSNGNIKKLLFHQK
Sequence of Thyroid hormone receptor beta (Homo sapiens) (P10828 whole entry, looked up): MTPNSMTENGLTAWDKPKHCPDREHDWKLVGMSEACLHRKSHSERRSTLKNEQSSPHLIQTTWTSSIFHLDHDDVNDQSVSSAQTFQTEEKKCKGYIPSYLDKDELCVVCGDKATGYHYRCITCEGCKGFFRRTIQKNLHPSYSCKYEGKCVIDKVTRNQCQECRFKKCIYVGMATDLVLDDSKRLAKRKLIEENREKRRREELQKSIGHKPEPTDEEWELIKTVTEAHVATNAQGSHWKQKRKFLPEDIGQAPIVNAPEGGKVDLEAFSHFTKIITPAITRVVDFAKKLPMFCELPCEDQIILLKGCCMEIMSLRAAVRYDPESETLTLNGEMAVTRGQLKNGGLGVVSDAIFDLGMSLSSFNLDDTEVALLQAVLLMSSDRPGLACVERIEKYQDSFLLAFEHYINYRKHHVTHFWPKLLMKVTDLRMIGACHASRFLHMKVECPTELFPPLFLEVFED
Sequence of Bile acid receptor (Homo sapiens) (Q96RI1 whole entry, looked up): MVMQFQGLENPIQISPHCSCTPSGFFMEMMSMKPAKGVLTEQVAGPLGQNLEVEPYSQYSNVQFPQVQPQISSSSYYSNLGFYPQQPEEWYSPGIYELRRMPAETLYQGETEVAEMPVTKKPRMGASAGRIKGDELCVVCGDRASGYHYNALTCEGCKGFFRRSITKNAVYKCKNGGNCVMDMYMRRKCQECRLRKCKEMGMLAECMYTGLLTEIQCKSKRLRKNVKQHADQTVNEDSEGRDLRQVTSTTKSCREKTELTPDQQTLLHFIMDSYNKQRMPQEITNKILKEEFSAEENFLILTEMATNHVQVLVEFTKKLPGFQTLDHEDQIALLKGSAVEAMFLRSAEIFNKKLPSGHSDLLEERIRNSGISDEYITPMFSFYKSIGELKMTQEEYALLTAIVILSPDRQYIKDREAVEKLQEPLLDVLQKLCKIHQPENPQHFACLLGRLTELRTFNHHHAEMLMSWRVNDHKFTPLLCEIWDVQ
Sequence of Peroxisome proliferator-activated receptor delta (Homo sapiens) (Q03181 whole entry, looked up): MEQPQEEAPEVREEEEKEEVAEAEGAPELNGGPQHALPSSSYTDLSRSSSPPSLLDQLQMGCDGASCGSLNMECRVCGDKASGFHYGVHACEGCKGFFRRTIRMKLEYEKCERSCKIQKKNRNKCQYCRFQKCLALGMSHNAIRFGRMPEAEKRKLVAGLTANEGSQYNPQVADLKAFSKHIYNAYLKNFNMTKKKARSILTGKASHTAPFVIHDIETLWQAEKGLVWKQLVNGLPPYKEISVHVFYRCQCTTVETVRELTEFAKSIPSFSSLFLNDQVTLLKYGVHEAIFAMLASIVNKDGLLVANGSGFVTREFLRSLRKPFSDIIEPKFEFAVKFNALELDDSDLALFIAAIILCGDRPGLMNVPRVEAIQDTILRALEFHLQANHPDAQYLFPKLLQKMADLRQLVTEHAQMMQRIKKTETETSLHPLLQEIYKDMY
Sequence of Nuclear receptor subfamily 1 group I member 2 (Rattus norvegicus) (Q9R1A7 whole entry, looked up): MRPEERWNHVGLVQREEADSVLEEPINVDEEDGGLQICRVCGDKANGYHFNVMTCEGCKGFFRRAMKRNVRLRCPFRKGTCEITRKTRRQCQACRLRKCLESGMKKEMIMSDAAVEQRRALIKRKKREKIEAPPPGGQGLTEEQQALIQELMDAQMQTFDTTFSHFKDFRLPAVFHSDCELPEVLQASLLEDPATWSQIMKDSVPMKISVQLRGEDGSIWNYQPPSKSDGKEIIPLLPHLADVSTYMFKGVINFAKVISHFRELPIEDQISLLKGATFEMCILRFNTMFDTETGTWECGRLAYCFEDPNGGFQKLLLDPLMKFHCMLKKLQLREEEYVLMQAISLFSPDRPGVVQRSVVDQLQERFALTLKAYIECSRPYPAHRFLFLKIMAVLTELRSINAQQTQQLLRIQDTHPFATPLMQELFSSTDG
Sequence of Peroxisome proliferator-activated receptor gamma (Homo sapiens) (P37231 whole entry, looked up): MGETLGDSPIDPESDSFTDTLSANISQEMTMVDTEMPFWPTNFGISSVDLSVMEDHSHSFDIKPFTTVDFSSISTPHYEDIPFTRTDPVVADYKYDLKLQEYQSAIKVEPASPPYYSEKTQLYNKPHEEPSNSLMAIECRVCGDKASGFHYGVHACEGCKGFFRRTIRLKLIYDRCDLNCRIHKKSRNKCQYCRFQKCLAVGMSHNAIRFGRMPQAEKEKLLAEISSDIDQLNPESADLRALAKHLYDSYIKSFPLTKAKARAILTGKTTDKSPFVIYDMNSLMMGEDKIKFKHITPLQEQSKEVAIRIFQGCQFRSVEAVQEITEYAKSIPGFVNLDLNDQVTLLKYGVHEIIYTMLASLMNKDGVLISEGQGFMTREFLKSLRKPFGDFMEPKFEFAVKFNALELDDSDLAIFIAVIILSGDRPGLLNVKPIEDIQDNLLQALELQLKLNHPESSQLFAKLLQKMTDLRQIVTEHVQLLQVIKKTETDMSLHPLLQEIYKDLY
Sequence of Vitamin D3 receptor (Homo sapiens) (P11473 whole entry, looked up): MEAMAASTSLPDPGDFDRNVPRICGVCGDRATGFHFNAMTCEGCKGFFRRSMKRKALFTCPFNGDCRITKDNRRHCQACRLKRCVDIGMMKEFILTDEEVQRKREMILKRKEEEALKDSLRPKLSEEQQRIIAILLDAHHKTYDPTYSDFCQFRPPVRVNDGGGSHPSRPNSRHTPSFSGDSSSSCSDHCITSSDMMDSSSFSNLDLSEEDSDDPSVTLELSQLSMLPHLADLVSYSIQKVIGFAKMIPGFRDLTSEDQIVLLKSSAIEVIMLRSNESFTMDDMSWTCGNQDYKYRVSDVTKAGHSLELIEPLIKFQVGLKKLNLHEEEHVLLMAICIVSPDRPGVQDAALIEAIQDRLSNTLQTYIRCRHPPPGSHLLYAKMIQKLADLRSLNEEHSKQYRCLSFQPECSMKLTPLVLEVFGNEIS

C[C@@H]1Cc2c(Cl)cc(C(=O)N[C@@H](Cc3ccccc3)C(=O)O)c(O)c2C(=O)O1
active: Potency [1] 44.7 µM | Potency [2] 44.7 µM | Potency [3] 0.891 µM | Potency [4] 39.8 µM | Potency [5] 2 µM | Potency [6] 44.7 µM | Potency [7] 44.7 µM | Potency [8] 0.891 µM | Potency [9] 44.7 µM | Potency [15] 8.98 µM | Potency [16] 6.36 µM
inactive: activation [10] 8.7% | max response [11] -0.744% | outcome [12] | Potency [13] | Potency [14] | outcome [17] | Potency [18] | Potency [19] | outcome (HaCat [20]) | max response (NIH3T3) -8.41% | outcome (HACAT [21]) | Potency (C33A) | Potency (CAOV3) | Potency (CASKI) | Potency (HeLa) | Potency (JEG-3) | Potency (OV90) | Potency (SKOV3) | Potency (Tov-21-G) | max response [22] -12% | outcome [23]
